Measurements taken from the supplement of paper PMC11732987, “Enantioselective OTUD7B fragment discovery through chemoproteomics screening and high-throughput optimisation” (Communications Chemistry, 2025).

Assays:
Assay in all cases: log2 ratio of Biotin-Ahx-Ub-VS probe labelling (fragment/DMSO); higher = less target engagement (more negative = stronger competition), active = hit call of the paper (q ≤ 0.05, log2 ratio ≤ -1)
Conditions in all cases: compound concentration: 200 uM; treatment time: 3 h
USP19 = biological target: T1, USP19 (UniProt O94966)
T1 sequence (whole entry): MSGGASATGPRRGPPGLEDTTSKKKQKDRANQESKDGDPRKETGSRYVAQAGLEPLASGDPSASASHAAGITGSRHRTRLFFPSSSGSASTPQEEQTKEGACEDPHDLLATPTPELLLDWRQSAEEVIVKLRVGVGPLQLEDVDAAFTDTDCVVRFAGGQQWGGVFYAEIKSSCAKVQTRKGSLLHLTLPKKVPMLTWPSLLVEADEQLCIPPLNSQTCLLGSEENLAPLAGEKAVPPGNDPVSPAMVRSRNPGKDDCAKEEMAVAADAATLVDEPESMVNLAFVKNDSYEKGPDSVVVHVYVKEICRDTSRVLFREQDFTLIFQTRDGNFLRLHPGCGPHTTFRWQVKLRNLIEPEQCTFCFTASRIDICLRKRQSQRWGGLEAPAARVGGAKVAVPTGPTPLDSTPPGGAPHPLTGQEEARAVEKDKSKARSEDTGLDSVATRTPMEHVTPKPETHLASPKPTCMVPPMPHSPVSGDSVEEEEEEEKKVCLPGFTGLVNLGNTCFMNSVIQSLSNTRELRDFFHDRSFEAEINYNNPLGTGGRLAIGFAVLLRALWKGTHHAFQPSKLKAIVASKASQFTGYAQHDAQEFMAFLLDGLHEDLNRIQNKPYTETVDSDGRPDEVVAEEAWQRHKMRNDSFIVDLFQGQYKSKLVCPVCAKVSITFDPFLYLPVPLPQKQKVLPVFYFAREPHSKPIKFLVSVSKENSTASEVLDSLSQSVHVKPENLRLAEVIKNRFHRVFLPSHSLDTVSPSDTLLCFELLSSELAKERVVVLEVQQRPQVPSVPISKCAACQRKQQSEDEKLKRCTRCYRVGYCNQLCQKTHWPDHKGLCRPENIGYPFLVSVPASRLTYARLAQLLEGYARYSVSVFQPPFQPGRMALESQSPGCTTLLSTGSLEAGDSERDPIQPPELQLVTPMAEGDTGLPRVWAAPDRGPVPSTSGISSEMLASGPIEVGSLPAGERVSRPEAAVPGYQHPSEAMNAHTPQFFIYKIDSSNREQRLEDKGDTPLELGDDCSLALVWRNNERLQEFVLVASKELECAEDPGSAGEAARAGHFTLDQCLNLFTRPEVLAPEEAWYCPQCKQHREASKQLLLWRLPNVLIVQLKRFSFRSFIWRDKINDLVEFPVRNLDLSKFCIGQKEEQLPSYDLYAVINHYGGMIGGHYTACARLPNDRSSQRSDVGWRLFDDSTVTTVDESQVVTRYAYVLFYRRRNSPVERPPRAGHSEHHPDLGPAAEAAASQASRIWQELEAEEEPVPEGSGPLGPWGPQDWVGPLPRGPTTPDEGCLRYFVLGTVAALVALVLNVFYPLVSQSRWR
In short: (§1)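 HEK293T lysate, 495 µg per sample in Tris/CHAPS/IGEPAL buffer with protease inhibitors, was treated in triplicate with fragment at 200 µM or vehicle for 3 h and then with Biotin-Ahx-Ub-VS at 0.5 µM final for 1 h. Labelled DUBs were NeutrAvidin-enriched, digested with LysC and trypsin, and run by diaPASEF LC-MS/MS. Spectronaut label-free quantities were global-median-normalised, and values are average log2 fragment/vehicle ratios by unpaired t-test on proteins with ≥2 unique peptides.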

USP22 = biological target: T2, USP22 (UniProt Q9UPT9)
T2 sequence (whole entry): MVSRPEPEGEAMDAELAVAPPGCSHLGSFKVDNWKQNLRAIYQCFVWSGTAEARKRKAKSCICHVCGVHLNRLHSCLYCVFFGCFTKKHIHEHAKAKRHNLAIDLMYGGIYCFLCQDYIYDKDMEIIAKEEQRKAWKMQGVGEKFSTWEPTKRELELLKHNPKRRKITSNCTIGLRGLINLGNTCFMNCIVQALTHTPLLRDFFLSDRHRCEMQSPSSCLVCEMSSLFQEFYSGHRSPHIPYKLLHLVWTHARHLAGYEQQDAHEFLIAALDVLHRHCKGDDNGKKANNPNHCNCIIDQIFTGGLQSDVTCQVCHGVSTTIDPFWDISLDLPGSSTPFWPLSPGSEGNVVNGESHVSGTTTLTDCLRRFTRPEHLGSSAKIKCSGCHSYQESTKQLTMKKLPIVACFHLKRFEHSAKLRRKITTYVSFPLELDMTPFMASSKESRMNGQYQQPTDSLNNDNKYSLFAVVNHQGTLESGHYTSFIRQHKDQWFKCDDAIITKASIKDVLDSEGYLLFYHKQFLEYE
In short: as §1

USP24 = USP24 (UniProt Q9UPU5)
In short: as §1

USP25 = biological target: T3, USP25 (UniProt Q9UHP3)
T3 sequence (whole entry): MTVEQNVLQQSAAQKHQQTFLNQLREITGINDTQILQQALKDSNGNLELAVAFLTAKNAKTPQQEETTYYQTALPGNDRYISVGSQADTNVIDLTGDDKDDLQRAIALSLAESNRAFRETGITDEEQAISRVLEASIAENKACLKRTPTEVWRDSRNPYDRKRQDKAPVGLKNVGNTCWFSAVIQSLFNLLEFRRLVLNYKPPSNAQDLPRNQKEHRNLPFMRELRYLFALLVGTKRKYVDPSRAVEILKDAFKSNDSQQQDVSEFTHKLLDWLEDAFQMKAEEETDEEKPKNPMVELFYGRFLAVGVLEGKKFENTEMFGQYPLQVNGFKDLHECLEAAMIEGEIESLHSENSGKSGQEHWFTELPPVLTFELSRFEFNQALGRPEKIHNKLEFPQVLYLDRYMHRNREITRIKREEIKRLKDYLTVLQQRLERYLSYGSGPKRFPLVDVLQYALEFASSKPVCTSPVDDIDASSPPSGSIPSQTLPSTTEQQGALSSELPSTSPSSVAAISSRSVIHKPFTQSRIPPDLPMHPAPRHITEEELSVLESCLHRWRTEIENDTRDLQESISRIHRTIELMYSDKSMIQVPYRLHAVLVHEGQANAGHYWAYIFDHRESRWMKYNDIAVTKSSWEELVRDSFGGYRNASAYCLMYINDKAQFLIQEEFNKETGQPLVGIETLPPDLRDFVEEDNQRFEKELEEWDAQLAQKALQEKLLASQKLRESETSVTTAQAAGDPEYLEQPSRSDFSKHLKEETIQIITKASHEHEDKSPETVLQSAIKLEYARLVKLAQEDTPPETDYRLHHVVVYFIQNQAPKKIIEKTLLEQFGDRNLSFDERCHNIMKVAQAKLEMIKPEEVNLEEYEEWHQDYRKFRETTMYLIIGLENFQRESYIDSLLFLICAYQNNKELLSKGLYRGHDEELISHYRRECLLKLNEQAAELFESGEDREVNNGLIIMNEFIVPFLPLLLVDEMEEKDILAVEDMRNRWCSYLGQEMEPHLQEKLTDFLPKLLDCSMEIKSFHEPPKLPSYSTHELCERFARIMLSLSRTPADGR
In short: as §1

USP28 = biological target: T4, USP28 (UniProt Q96RU2)
T4 sequence (whole entry): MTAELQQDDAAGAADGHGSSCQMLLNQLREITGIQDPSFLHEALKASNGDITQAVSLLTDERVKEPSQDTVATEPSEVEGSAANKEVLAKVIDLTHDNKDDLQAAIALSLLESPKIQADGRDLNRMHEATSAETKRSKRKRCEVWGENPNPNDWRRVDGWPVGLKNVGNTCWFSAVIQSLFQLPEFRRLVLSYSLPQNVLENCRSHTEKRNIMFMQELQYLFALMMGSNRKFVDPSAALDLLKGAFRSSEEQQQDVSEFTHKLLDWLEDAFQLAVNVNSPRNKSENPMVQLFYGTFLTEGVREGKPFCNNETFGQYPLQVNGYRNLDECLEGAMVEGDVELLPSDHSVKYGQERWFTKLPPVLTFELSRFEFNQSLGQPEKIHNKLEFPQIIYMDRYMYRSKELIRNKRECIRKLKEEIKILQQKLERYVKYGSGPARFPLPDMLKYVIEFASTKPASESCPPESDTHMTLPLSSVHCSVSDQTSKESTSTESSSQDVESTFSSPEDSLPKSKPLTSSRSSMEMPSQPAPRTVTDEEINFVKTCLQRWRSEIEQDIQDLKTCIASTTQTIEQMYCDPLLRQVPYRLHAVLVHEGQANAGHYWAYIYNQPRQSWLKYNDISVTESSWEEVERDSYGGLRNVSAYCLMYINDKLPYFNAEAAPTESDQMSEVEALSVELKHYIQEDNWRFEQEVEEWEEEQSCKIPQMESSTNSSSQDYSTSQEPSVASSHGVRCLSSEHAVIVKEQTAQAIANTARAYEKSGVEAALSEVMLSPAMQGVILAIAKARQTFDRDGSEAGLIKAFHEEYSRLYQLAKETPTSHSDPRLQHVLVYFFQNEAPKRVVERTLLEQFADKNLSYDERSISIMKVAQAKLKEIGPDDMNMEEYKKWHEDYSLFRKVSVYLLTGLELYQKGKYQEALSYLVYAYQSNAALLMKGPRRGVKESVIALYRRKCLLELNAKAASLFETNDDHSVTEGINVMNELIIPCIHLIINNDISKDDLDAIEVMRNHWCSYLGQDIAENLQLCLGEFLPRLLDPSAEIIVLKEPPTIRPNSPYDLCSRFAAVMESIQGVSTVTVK
In short: as §1

Measured: log2 ratio of Biotin-Ahx-Ub-VS probe labelling

Chain of USP24 (Q9UPU5 whole entry): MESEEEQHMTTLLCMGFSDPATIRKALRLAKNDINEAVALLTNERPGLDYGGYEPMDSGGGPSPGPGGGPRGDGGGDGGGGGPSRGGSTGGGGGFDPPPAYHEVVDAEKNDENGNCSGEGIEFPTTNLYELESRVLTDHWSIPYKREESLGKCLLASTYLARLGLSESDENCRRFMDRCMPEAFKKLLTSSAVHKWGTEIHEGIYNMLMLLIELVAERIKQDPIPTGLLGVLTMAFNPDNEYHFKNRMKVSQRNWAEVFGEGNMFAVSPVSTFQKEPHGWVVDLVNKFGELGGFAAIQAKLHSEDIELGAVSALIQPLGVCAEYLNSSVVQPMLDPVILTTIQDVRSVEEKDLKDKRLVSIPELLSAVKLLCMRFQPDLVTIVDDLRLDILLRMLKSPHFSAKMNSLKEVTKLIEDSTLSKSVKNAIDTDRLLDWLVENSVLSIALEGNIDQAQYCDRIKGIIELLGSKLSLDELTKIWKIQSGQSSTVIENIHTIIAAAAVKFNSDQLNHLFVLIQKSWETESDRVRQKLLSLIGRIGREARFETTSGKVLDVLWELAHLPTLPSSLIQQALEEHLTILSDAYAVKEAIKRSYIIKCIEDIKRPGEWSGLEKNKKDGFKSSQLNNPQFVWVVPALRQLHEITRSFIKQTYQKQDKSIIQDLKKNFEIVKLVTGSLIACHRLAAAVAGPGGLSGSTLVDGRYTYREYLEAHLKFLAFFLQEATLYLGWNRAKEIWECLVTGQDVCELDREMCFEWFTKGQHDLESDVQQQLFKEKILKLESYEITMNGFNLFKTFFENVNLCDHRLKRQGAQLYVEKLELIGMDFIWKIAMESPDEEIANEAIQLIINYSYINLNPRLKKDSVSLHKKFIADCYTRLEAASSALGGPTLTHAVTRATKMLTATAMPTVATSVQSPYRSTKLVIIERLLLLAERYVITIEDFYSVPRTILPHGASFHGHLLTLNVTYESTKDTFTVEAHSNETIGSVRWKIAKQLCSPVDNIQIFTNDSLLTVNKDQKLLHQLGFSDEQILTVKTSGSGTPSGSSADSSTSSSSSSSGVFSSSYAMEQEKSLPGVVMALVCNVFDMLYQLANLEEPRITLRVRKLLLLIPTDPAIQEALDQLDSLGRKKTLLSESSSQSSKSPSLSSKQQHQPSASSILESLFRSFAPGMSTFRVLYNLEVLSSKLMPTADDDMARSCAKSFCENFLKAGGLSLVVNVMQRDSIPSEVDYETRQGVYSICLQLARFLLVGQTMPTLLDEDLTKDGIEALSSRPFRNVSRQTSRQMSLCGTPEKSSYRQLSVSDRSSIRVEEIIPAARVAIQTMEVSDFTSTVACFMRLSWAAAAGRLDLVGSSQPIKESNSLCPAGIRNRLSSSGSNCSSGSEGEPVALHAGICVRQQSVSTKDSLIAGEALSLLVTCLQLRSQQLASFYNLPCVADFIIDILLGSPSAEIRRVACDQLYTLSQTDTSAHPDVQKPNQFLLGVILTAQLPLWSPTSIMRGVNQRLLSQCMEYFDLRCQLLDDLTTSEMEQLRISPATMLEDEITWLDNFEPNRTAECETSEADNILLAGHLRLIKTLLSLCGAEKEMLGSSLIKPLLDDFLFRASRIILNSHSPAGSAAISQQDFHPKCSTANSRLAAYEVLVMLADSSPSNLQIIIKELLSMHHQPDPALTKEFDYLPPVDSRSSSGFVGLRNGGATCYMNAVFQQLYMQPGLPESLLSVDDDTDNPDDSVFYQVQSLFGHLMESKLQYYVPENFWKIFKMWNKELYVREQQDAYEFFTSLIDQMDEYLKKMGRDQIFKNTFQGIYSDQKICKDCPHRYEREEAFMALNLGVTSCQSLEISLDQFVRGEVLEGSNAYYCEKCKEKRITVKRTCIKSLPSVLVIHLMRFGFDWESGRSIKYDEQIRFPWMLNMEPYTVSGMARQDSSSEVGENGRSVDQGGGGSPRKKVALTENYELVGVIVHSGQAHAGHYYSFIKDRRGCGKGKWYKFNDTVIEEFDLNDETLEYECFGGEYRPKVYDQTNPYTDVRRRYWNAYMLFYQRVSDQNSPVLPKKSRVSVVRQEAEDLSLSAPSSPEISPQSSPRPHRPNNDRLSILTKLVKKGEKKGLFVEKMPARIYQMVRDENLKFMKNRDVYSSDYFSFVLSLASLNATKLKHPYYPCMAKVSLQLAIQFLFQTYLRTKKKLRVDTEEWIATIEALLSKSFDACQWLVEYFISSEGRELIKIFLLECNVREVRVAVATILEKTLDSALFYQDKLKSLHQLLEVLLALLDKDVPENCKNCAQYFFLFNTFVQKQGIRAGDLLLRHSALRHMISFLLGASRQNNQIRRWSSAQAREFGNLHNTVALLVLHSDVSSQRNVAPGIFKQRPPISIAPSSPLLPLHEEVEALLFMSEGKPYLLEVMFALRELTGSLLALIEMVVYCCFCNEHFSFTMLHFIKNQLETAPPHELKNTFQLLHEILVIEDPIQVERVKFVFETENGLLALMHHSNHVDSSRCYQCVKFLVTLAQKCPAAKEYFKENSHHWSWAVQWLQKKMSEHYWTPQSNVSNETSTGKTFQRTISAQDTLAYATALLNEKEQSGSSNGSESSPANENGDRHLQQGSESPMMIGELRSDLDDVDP

CNC(=O)C1(NC(=O)CCl)CCCCC1
inactive: USP19 0.162 | USP22 -0.0396 | USP24 0.0556 | USP25 -0.118 | USP28 -0.181
